The list is not random: actives were taken first. Their share in the collection is about 12%.
SARS PLpro yeast: SARS-CoV PLP inhibition in yeast; S. cerevisiae expressing SARS-CoV PLpro, growth rescue; Potency, µM (doses to about 32.9 µM), for inactives: at the highest dose activity, positive = growth rescue, hits mostly activators; 330,000 compounds, 0.19% hits; AID 485353; further: potency means the concentration at half of the fitted maximal effect; 0% is about no effect; nearly all actives have a fitted effect of over 55% in size
NS1 inh: inhibitors of influenza NS1 protein function; Potency, µM (series often up to 46.1 µM), without a hit: top-dose activity, positive = more growth; 270,000 compounds, 0.4% hits; further: potency means the concentration at half of the fitted maximal effect; actives are rising curves; nearly all actives have a fitted effect of over 50% in size
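Compounds were scored for reversing the slow growth caused by influenza A NS1 in S. cerevisiae, measured by optical density at 600 nm. Assay medium contained 2% galactose at pH 6.0; NS1-free yeast of the same strain were the positive control.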
Shiga inhibitor: Shiga toxin inhibition; AID 2315; Vero cells, Shiga toxin protein synthesis inhibition reporter; inhibition, % at 38.7 µM; 290,000 compounds, 9.2% hits; in the data active means inhibition mostly above about 28%, no sharp cut-off; inactive means mostly below about 43%; further: 0% is about no effect
CHX counter: counter-screen for Shiga toxin inhibitors: cycloheximide protein synthesis inhibition; cell reporter, cycloheximide protein synthesis inhibition counterscreen; max response, %; 300,000 compounds, 12% hits; AID 2314; in the data active means max response mostly above about 13%, no sharp cut-off; inactive means mostly below about 14%; further: read at 38.3 µM for the half of the compounds with a filed dose; 0% is about no effect
Active calls of the source: *; ? = inconclusive; . = no result shown; + = active, no number. Unless noted, the call rests on the fitted dose curve.

SMILES	SARS PLpro yeast	NS1 inh	Shiga inhibitor	CHX counter
COc1cc(CNCC2CCCO2)ccc1OCC(N)=O (stereo not drawn)	-1%	-1%	21	-3
CN(CC(=O)Nc1ccc(F)c(F)c1F)C(=O)c1ccc(=O)[nH]c1	-11%	-37%	50*	38*
Fc1ccccc1CNc1ccc(Cl)cc1	1%	-1%	50*	28*
Cc1ccc(NC(=S)N(CCC(C)C)C(C)c2ccncc2)c(Cl)c1 (stereo not drawn)	-7%	10%	35	23*
O=C(COC(=O)C1CCC1)Nc1ccc(OC(F)F)cc1	-1%	-3%	17	-2
COc1cc(Cl)ccc1OCc1cc(C(=O)N2CCCC(OC)C2)no1 (stereo not drawn)	-3%	-12%	80*	54*
COc1ccc(NC(=O)COC(=O)CCNC(=O)c2ccco2)cc1Cl	6%	.	.	.
CN1c2ccccc2Oc2nnc(Cl)cc21	0%	-7%	-15	-2
N=c1oc2ccc(Cl)cc2cc1C(=O)Nc1ccc(F)cc1	2%	5%	44*	24*
O=C(/C=C/c1ccccc1)NCCSCc1ccccc1Cl	-26%	-62%	-23	11*
Cc1cccc2c1c(N=NC(N)=S)c(O)n2C1OC(CO)C(O)C(O)C1O (stereo not drawn)	-1%	14%	1	-3
Cc1ccccc1S(=O)(=O)Cc1ccc(C(=O)NCCCN2CCCC2)o1	-2%	-1%	-7	-4
O=C(NN1C(=O)C2C3CCC(O3)C2C1=O)c1ccc(Br)o1 (stereo not drawn)	8%	0%	4	10
O=C(CSc1nc2ccccc2s1)NNC(=O)Nc1ccc(Cl)c(Cl)c1	4%	10%	-2	3
O=C1NC(NS(=O)(=O)c2ccccc2)(C(F)(F)F)C(=O)N1c1cccc(Cl)c1 (stereo not drawn)	-2%	7%	-3	-5
Cc1ccc(O)c(N/C=C/C(=O)c2ccc(F)cc2)c1	-3%	-32%	129*	43*
NC(=O)c1c(NC(=O)c2ccc(F)cc2)sc2c1CCC2	11%	-8%	45*	53*
CCc1ccc(OCC(=O)NNCC(=O)Nc2ccc(OC)cc2)cc1	-1%	.	.	.
COc1ccccc1C(=O)OCc1c(-c2ccccc2)ncc2ccccc12	-7%	.	.	.
CC(=O)c1cc(C(=O)Nc2ccccc2C(=O)O)oc1C	-1%	3%	-5	1
Cc1ccsc1/C=N/NC(=O)CNC(=O)c1ccccc1	3%	-13%	-3	16
FC(F)(F)c1cccnc1Oc1ccc(C2=NCCS2)cc1	0%	-3%	59*	30*
COC(C(=O)Nc1ccnn1C1CCN(C(=O)c2cccc(F)c2)CC1)c1ccccc1 (stereo not drawn)	5%	0%	-6	-3
COc1ccccc1N1CCN(CC(=O)Nc2c(C)n(C)n(-c3ccccc3)c2=O)CC1	2%	.	-16	-5
Cc1ccc(NC(=S)N2CCOCC2)cc1	5%	4%	18	-2
SMILES	SARS PLpro yeast	NS1 inh	Shiga inhibitor	CHX counter
CCCCCC(=O)Nc1ccc2oc(-c3cccnc3)nc2c1	-7%	-15%	-5	10
COc1cccc(C(=O)CN2C(=O)C(C)(C)Oc3ccc(C(=O)N4CCOCC4)cc32)c1	2%	-6%	-4	-2
Cc1cc(C)n(-c2nc3c(c(=O)[nH]c(=O)n3C)n2Cc2ccc(F)cc2)n1	3%	3%	-5	-4
O=C(COC(=O)c1ccc([N+](=O)[O-])o1)Nc1ccc2c(c1)OCO2	-79%	.	.	.
CCOC(=O)C1CCCN(C(=O)Nc2ccccc2)C1 (stereo not drawn)	-5%	-3%	-16	-4
Cc1ccc(C=Nc2ccccc2C(N)=O)cc1	-6%	-59%	71*	47*
O=C(CSC(=S)N1CCCCC1)c1ccccc1	-1%	1%	35	23*
CC(C)(C)c1nc(NC(=O)Nc2ccccc2)sc1Br	-4%	-37%	71*	46*
COc1ccc(C)cc1NC(=O)c1ccccc1NS(=O)(=O)c1ccc(Cl)s1	-5%	-65%	2	-3
Cc1ccc(NC(=O)COC(=O)c2cc(Cl)cc(Cl)c2)c(Br)c1	24%	-4%	-10	-5
Cc1ccc(OCC(=O)Nc2ccc([N+](=O)[O-])cc2)cc1	4%	13%	-8	0
COc1ccc(NC(=O)Cc2nnc(N)s2)cc1	3%	.	-2	13
C[C@@H]1CN(C(=O)c2ccc(OC3CCN(S(=O)(=O)N(C)C)CC3)cc2)C[C@H](C)O1	3%	-2%	-2	10
O=[N+]([O-])c1ccc(Nc2ccccc2)cc1	-29%	-29%	26	16*
O=C(CSc1nc2ccccc2n1S(=O)(=O)c1cccc([N+](=O)[O-])c1)NCc1cccs1	-12%	8%	18	27*
CC(=O)Nc1ccc(-c2csc(N/N=C(/C)c3ccccc3)n2)cc1	1%	16%	18	12
FCCCOc1ccc(-c2nccc(-c3ccccn3)n2)cc1	-1%	-7%	35*	20*
Cc1cc2c(cc1C)-c1nnnn1C(C)(C)C2	-9%	1%	59*	17
CCN(CC)CCN(C)C(=O)CCc1nnc(-c2ccc(C)s2)o1	0%	12%	34*	22*
CCSc1nnc(Nc2ccc(C)cc2)s1	6%	-12%	124*	38*
Cc1ccc(C(=O)/C=C/C(=O)c2ccc(C)cc2)cc1	-9%	.	41	16
COCC(C)NC(=O)c1cc2cccc([N+](=O)[O-])c2[nH]1 (stereo not drawn)	-3%	-3%	17	22
COc1cc(Br)c(/C=C/c2ccc3cccc(O)c3n2)cc1OC	-1%	3%	2	11
COc1ccc(C(=O)NCCn2ccc3ccccc32)cc1OC	-7%	-35%	23	18*
Cc1ccn2cc(-c3ccc(NC(=O)c4ccco4)cc3)nc2c1	1%	7%	+	43*
SMILES	SARS PLpro yeast	NS1 inh	Shiga inhibitor	CHX counter
O=C(N/N=C/c1ccccn1)c1c[nH]c2ccccc12	1%	2%	65*	49*
Cn1c(Cl)cnc1C1CC(=O)c2cc(Cl)ccc2O1 (stereo not drawn)	-48%	-31%	-12	-2
NC(=O)CSc1nc2ccc([N+](=O)[O-])cc2[nH]1	-1%	.	-13	0
COc1cc(NC(=O)CN(C)S(=O)(=O)c2cccs2)cc(OC)c1	0%	-1%	-8	8
O=C(NCc1ccc(-c2nc3ccccc3s2)cc1)c1ccc(Br)o1	11%	12%	40*	28*
CC(Oc1ccc(Cl)cc1Cl)C(=O)NCCCN1CCOCC1 (stereo not drawn)	4%	-5%	-14	-3
CC(=O)Nc1ccc(NC(=S)NC(=O)c2cc3ccccc3o2)cc1	18%	8%	19	-3
COc1ccc(CNC(=O)c2ccc(SC)cc2OC)cc1	-6%	-12%	-8	1
COc1ccc(Cc2nc3ccc(C(=O)N4CCOCC4)cc3o2)cc1	3%	1%	+	68*
Cc1onc(-c2ccncc2)c1C(=O)O	-7%	2%	55*	27*

Bioassay records: PubChem BioAssay, National Center for Advancing Translational Sciences (NCATS)
